NADH enzymes – blocks coupling enzymes of NAD/NADH assays | IC50, µM (series often up to 10 µM), for the others: top-dose inhibition | AID 774 | coupled PK/LDH NADH assays, four targets | 0.02% of 65,000 active;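 active = single-dose screening hits from any of four coupled enzyme assays that gave an IC50 when retested across doses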;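 also: the DPM-DC format reads NADH fluorescence rather than 340 nm absorbance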
Abs 340nm – compounds absorbing at 340 nm; 65,000 tested, under 10 active; compound absorbance at 340 nm, fold over control; fold change at 10 µM;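 active = at 10 µM dose, initial 340 nm absorbance at least 2 fold that of control wells; inactive = change under 2 fold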;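 also: initial absorbance extrapolated from kinetic A340 decline of NADH oxidation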
Autofluor 339 – intrinsic fluorescence of library compounds, ex339/em460 – biochemical, MLSMR library, data from DPM-DC assay, artefact control, profiling panel | compound autofluorescence, ex339/em460 nm, NADH buffer; stronger effect = higher value; 1 = no-compound wells, NADH background | fluorescence fold increase at 10 µM | 5.5% of 65,000 active;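 active = at 10 µM, mean starting fluorescence two-fold or more over control wells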;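 also: signal is the first read of a kinetic run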
Spn MK inh – blocks S. pneumoniae mevalonate kinase; purified MK, PK/LDH-coupled NADH absorbance 340 nm; inhibition, % at 10 µM; 0.48% of 65,000 active; AID 555;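 active = ranked among the strongest by inhibition in the single 10 µM screen, a fixed top-ranked set picked for dose follow-up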
Spn DPM-DC inh – S. pneumoniae DPM-DC inhibition; calls only at 10 µM; 0.49% of 65,000 active; purified DPM-DC, PK/LDH coupled NADH fluorescence;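 active = the 320 compounds with the highest percent inhibition in the single-dose primary screen, excluding strongly autofluorescent ones, cut at about 32% in these data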;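 also: kinetic rate of NADH fluorescence loss reporting ADP formed by the decarboxylase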
PMK inhibit – inhibitors of Streptococcus pneumoniae phosphomevalonate kinase; purified PMK, PK/LDH-coupled NADH absorbance 340 nm; inhibition, % at 10 µM; 0.49% of 65,000 active;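 active = top-ranked compounds by inhibition in the single 10 µM screen, taking a fixed number of the strongest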;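 also: 0% = full reaction with DMSO carrier and 100% = background rate without enzyme reaction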
* hit, by the source's call; i = inactive; / = no result given; + = active, no number. The list is not random: actives were taken first. Their share in the collection is about 6.3%.

SMILES	NADH enzymes	Abs 340nm	Autofluor 339	Spn MK inh	Spn DPM-DC inh	PMK inhibit
CCCN1C(=O)c2cc(C(=O)NCCc3cccc(C)c3)ccc2C1O (configuration not stated)	2%	1.1	1.1	4	i	1
Cc1ccc(-c2csc(/C(C#N)=C(\O)CN3CCN(C(=O)c4ccco4)CC3)n2)cc1	4%	1.1	0.99	7	i	6
Cc1ccccc1-c1coc2cc(O)ccc2c1=O	9%	1.2	3.9*	8	/	10
CCCn1c2ccccc2c2nc3ccccc3nc21	0%	1.1	2.4*	0	i	0
CCOC(=O)N1CCN(C(=O)c2cc3c(=O)[nH]c4ccccc4c3s2)CC1	13%	1.1	3.7*	9	/	17
Cc1cc(C)c(-c2cc(C(F)(F)F)no2)c(=O)[nH]1	12%	1.2	3.7*	15	/	9
O=C(Nc1ccc2c(c1)C(=O)N(C1CCCCC1)C2=O)C1CCCO1 (configuration not stated)	2%	1	2.5*	7	/	1
c1ccc2c(c1)nc(NCC1CCCO1)c1nnnn12 (configuration not stated)	3%	1.1	2.1*	0	/	5
O=C(Nc1nc2c(ccc3ccccc32)s1)c1ccco1	3%	1.1	2.8*	0	i	3
CN(C)C(=O)c1c(-c2ccccc2)oc2ccc(O)cc12	3%	1.1	2.2*	5	/	0
Cc1ccc(-n2nc3ccc(N)cc3n2)cc1	7%	1.1	2.1*	6	/	7
COc1ccccc1-c1nnc(NC(=O)c2ccc(S(=O)(=O)N(C)C)cc2)o1	10%	1.1	1	8	i	14
CC(=O)Nc1cccc(-c2nc3ccc(NC(C)=O)cc3[nH]2)c1	5%	1	4.9*	4	/	6
COCCNC(=O)CN1CCC(n2c(C)nc3cc(C(F)(F)F)ccc32)CC1	3%	1	1.1	0	i	8
CCOC(=O)c1ccccc1NCN1C(=O)CSC1=O	17%	1.1	2.2*	4	/	29*
COc1ccc(C(=O)Nc2ccncc2)cc1OC	14%	1	0.96	3	i	40*
Cc1ccc(-c2nnc3ccc(SCC(=O)N4CCCCC4)nn23)cc1	7%	0.98	1.2	6	i	14
Cc1ccc2[nH]c(=O)c(CN(Cc3cccnc3)Cc3nnnn3CCN3CCOCC3)cc2c1	4%	1.1	1.4	7	i	6
CCC1(C)Cc2c(c(=O)n(-c3ccccc3)c3ncnc(N)c23)CO1 (configuration not stated)	7%	1.1	2	6	i	9
CCOC(=O)CSc1nc2cc(OCC)ccc2cc1C#N	13%	1.1	2.6*	9	i	8
N#CCCCCN1c2cccc3cccc(c23)S1(=O)=O	5%	1	3.7*	0	/	10
CCOc1cccc(C(=O)Nc2cccc(-c3nnc(-c4ccccc4)o3)c2)c1	6%	1.1	1.1	10	i	8
Nc1nc(-c2nc3ccccc3[nH]2)cs1	1%	1.1	1.1	2	i	0
COc1cccc(-c2nc(C(N)=O)c3[nH]c(=O)n(-c4ccccc4)c3n2)c1OC	4%	1.1	1.1	3	i	3
CCCCOc1ccc(OCCNS(=O)(=O)N(C)C)cc1	6%	1	1.1	6	i	11
SMILES	NADH enzymes	Abs 340nm	Autofluor 339	Spn MK inh	Spn DPM-DC inh	PMK inhibit
CCCNC(=O)NC(=O)COC(=O)c1ccc(OC)c(S(=O)(=O)N2CCCc3ccccc32)c1	1%	1	1.1	0	i	4
CC1CCc2c(C(=O)N3CCN(S(=O)(=O)c4cccs4)CC3)csc2C1 (configuration not stated)	4%	1	1	1	i	10
COc1ccc(S(=O)(=O)N(C)CC(=O)O)c2ccccc12	9%	1	1.1	9	i	9
COCC(=O)Nc1nc2n(n1)C(c1ccc(OC)cc1)CC(c1ccc(OC)cc1)N2 (configuration not stated)	4%	1	2	6	i	0
Cc1[nH]c(C(=O)N2CCCCC2)c(C)c1C(=O)NC1CCCCC1	2%	0.98	1.1	6	i	13
Cc1ccc(CNC(=O)CCNC(=O)Cn2ccc3ccccc3c2=O)o1	5%	1.1	1.5	6	i	5
CCNc1nc(C)cc(COC)c1C#N	8%	1.1	2.2*	3	/	12
CN1CCN(C(c2ccc(F)cc2)c2nnnn2Cc2cccs2)CC1 (configuration not stated)	9%	0.99	1.1	15	i	12
Cn1c(=O)[nH]c(=O)c2c1nc(NC1CCCCC1)n2CCO	1%	1	1.1	0	i	1
CCOc1ccccc1N(C(=O)c1snc(C(N)=O)c1N)C(C(=O)NC1CCCC1)c1ccco1 (configuration not stated)	14%	1.1	2.4*	5	i	/
Cc1cccc(NC(=O)c2sc3nc(-c4ccc(F)cc4)cn3c2C)n1	11%	1.1	4.5*	8	/	14
Cc1ccc2[nH]c(-c3ccccc3)cc(=O)c2c1	7%	1.1	2.2*	5	/	8
COc1ccc(N2CC(O)=C(c3nc4ccccc4s3)C2=N)c(OC)c1	10%	1.1	1.6	0	i	13
Cc1nn2cc(-c3ccc(N)cc3)nc2s1	6%	1	1	1	i	17
O=C(Nc1cccc(O)c1)c1ccc(Br)c(S(=O)(=O)N2CCCCC2)c1	4%	1	1.1	12	i	0
CCN(CC)c1ccc(-c2c(C#N)c(N)nc(OC)c2C#N)cc1	1%	1.1	2.5*	4	/	0
CN(C(=O)c1ccno1)c1nnc(-c2ccccn2)s1	10%	1.1	5.1*	5	/	15
CC(C)(C)NCC1(CO)SC(N)=NC1=O (configuration not stated)	7%	1	1.1	14	i	7
